# Experimental data taken from PubChem BioAssay (NCATS).
# Records with an inconclusive call do not appear. Unmarked numbers belong to inactive results. The source made the active and inactive calls. Calls come from the whole dose curve; as a rule, active = well fitted cell-killing curve with a large enough effect; inconclusive = small, poorly fitted or top-dose-only effect, or effect the other way; inactive = no such curve, though single readings can be large or run the other way.
# Assay: Viability qHTS for spleen associated tyrosine kinase inhibitor (SYKi) drug resistant MV4-11 cells (AID 1963824); note: nearly all actives have a fitted effect of over 35% in size
# Conditions: SYKi-resistant MV4-11 viability, CellTiter-Glo, 72 h; series mostly up to 45 µM; viability, % of control: at the top concentration
# Procedure, shortened: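 CellTiter-Glo luminescence, read 10 min after reagent addition, reports viability after a 72 hr compound exposure. Cells are an MV4-11 line made resistant to SYK inhibition, seeded at 500 per well onto compound-containing plates.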
# Potency is the fitted concentration of half-maximal effect.
Compound,"viability, % of control",Potency
COC(=O)c1ccc(O[C@@H]2O[C@H](CO)[C@@H](O)[C@H](O)[C@H]2O)c(OC)c1,81.4%,
COc1cc(/C=C/C(=O)OCC2OC(OC3(CO)OC(CO)C(O)C3O)C(O)C(O)C2O)ccc1O (stereo not drawn),97.3% [at 17.3 µM],
CCN(Cc1cc(Nc2nc(C)cn3c(-c4cn[nH]c4)cnc23)sn1)C(C)(C)CO,,0.0082 µM (active)
Cn1nc(C(C)(C)C)cc1C(=O)N[C@@H](Cc1cccc(Cl)c1)C(=O)NCC#N,,13 µM (active)
CC(C)c1onc(-c2c(Cl)cccc2Cl)c1COc1ccc(/C=C/c2cccc(C(=O)O)c2)c(Cl)c1,,14.8 µM (active)
C=C1C(=O)OC2CC(COC(=O)C(C)C)=C(C(C)CCCOC(C)=O)[C@@H](OC(C)=O)C12 (stereo partly drawn),,8.93 µM (active)
CC(c1c[nH]c2ccccc12)C(O)C(=O)O (stereo not drawn),74.5%,
CC(=O)NC(C)c1cnc(-c2cnc(Oc3ccc(OC(C)C)cc3)s2)s1 (stereo not drawn),,10.3 µM (active)
O=C(/C=C/c1ccc(O)cc1)OC[C@@]1(O)C=C[C@@H]2C(C(=O)O)=CO[C@@H](O[C@@H]3O[C@H](CO)[C@@H](O)[C@H](O)[C@H]3O)[C@@H]21,89.7% [at 17.3 µM],
COC(=O)C[C@H]1C(C)(C)[C@H](OC(=O)c2ccccc2)C2CC3=C4CC(=O)O[C@@H](c5ccoc5)[C@]4(C)CCC3[C@@]1(C)C2=O (stereo partly drawn),,10 µM (active)
Cc1c(-c2ccc3c(c2)OCO3)oc2ccc(C(O)C(C)O)cc12 (stereo not drawn),,12.8 µM (active)
CC(C)c1cc(-c2ccc(F)c3ccccc23)nc(N)n1,,5.17 µM (active)
COc1cc(NC(=O)c2cccc(-n3cc(NC(=O)Nc4cccc(C)c4)cn3)c2)cc(OC)c1OC,,9.2 µM (active)
